An excerpt weighted towards active compounds, which were near 3.2% of everything screened.
Y pestis TopoI = inhibitors of Yersinia pestis topoisomerase I; Y. pestis Topo-I cleavage product accumulation, plate reader; activity, % at 10 µM; 360,000 tested, 0.064% active; AID 504884; in the data active = activity above about 50%, passing the limit was not always enough
GDH-TPI counter-1 = inhibits GDH-TPI coupling enzymes, artifact for Mtb FBA screen; GDH-TPI coupled enzyme counterscreen, NADH absorbance; inhibition, % at 4.8 µM; 360,000 tested, 1.2% active; in the data active = inhibition above about 30%;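 also: 0% = DMSO wells and 100% = wells lacking the enzyme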
TcdB GH inh = TcdB glycohydrolase inhibition. P18177. TcdB glycohydrolase enzymatic assay, plate reader. inhibition, % at 9.99 µM. 350,000 tested, 0.24% active; in the data active = inhibition above about 10%
PrPC TRFRET = cell surface PrPC inhibition, primary TR-FRET screen | P04156 | TR-FRET read-out | inhibition, % at 13.8 µM | 370,000 tested, 0.43% active | AID 720596; in the data active = inhibition above about 24%; also: 0% = median of the test wells and 100% = reference compound wells
FBA Mtb inh = inhibitors of M. tuberculosis fructose-bisphosphate aldolase; purified M. tuberculosis FBA, fluorescence read-out; inhibition, % at 1 µM; AID 588726; P9WQA3; 360,000 tested, 2.3% active;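 also: 0% = vehicle and 100% = reference inhibitor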
Target sequence (P9WQA3 whole entry, looked up): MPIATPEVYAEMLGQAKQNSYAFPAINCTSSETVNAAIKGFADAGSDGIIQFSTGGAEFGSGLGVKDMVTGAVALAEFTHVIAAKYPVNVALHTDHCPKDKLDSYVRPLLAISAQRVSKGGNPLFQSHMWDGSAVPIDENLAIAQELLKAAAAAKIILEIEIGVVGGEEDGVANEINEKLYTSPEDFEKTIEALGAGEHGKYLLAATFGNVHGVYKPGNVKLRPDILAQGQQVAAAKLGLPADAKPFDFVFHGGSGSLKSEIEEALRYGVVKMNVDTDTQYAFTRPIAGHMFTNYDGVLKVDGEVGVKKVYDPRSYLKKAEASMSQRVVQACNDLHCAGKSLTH
Mtb FBA confirm = confirmation of M. tuberculosis fructose-bisphosphate aldolase inhibitors; shares compounds with FBA Mtb inh; purified M. tuberculosis FBA, fluorescence read-out; inhibition, % at 1 µM; 5,600 tested, 78% active;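 also: 0% = vehicle wells and 100% = reference inhibitor wells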
GDH-TPI counter-2 = inhibits GDH-TPI coupling enzymes, flagging Mtb FBA hits; shares compounds with FBA Mtb inh; GDH-TPI coupled enzyme counterscreen, fluorescence; inhibition, % at 1 µM; 5,600 tested, 81% active; AID 652141; in the data active = inhibition above about 10%
* hit, by the source's call; x = not tested or not shown; + = active, no number. Rule as the data show it, unless noted: active = inhibition above about 27%; inactive = the rest.

SMILES	Y pestis TopoI	GDH-TPI counter-1	TcdB GH inh	PrPC TRFRET	FBA Mtb inh	Mtb FBA confirm	GDH-TPI counter-2
C[C@@H]1CN([C@@H](C)CO)C(=O)c2cc(C3=CCCCC3)cnc2O[C@@H]1CN(C)C(=O)c1ccccc1	x	x	0	x	x	x	x
CNC[C@H]1OCCCC[C@H](C)Oc2ccc(NS(C)(=O)=O)cc2C(=O)N([C@H](C)CO)C[C@@H]1C	x	x	-2	x	x	x	x
CCCC(=O)Nc1ccc2oc(-c3cccnc3)nc2c1	-10	3	x	2	74*	169*	138*
CSC[C@H](NC(=O)Cc1c(C)c2cc3c(C)c(C)oc3cc2oc1=O)C(=O)N[C@@H](Cc1ccccc1)C(=O)O	4	7	x	x	6	x	x
CCCOc1c(Br)cc(C2C3=C(CCCC3=O)N(C)C3=C2C(=O)CCC3)cc1OC	25	12	3	-9	42*	+	+
CCC(=O)Nc1c(-c2ccc3ccccc3c2)nc2ccccn12	-7	15	2	-16	50*	62*	75*
O=C(O)[C@]1(Cc2ccccc2)N=C(c2ccc(OCCCO)cc2)O[C@@H]1c1ccccc1	x	x	-1	x	x	x	x
CC(C)NC(=O)Nc1cccc2c1O[C@H](CN(C)C(=O)Nc1ccc(C(F)(F)F)cc1)[C@@H](C)CN([C@@H](C)CO)C2=O	x	x	2	x	x	x	x
Cc1cc(N2CCN(C)CC2)nc2ccc(NC(=O)CCC(=O)NCCC(C)C)cc12	0	21	1	1	33*	5	5
COC(=O)C1=CN(Cc2ccc(OC)c(OC)c2)C=C(C(=O)OC)C1c1ccc(O)cc1	20	9	-1	-10	64*	+	+
C[C@@H]1CN([C@H](C)CO)C(=O)c2cccc(NS(C)(=O)=O)c2O[C@H]1CN(C)Cc1ccc(C(=O)O)cc1	x	x	0	x	x	x	x
CCOC(=O)c1sc2nc(C)nc(NCc3ccc(F)cc3)c2c1C	1	15	2	4	41*	44*	46*
CCN(CC)c1ccc(C(=C2C=CC(=[N+](CC)CC)C=C2)c2ccc(N(CC)CC)cc2)cc1	-40	4	7	-143	4	x	x
O=C(C[C@H]1CC[C@@H]2[C@H](COC[C@@H](O)CN2Cc2ccc(Cl)cc2)O1)NCc1ccccc1Cl	x	x	0	x	x	x	x
COc1ccc2c(c1)cc(C(=O)N[C@@H](Cc1ccccc1)C(=O)O)n2C	4	1	0	-1	92*	121*	88*
CCOc1ccc(-c2nnc(N)s2)cc1	7	7	x	-1	4	x	x
COc1ccc(C(C(=O)NCC2CCCO2)N(C(=O)c2snc(C(N)=O)c2N)c2ccccc2C)cc1OC (stereo unspecified)	27	14	-2	3	50*	168*	+
CCC(=O)N1[C@H](CN(C)C(C)=O)[C@H](c2ccc(C3=CCCC3)cc2)[C@@H]1CO	x	x	-2	x	x	x	x
COc1ccc(NC(=O)N(C)C[C@@H]2Oc3c(NC(=O)C4CC4)cccc3C(=O)N([C@@H](C)CO)C[C@@H]2C)cc1	x	x	0	x	x	x	x
CCOC(=O)c1[nH]c2ccc(OC)cc2c1C(SCC(=O)O)c1ccc(C(F)(F)F)cc1 (stereo unspecified)	8	-1	1	2	55*	132*	85*
CCN(CC)c1ccc(/C=N/Nc2nc(C)cc(C)n2)cc1	-2	26	2	7	-5	x	x
C[C@@H]1CN([C@H](C)CO)C(=O)c2cc(NC(=O)CCN3CCOCC3)ccc2O[C@@H]1CN(C)Cc1ccc(Oc2ccccc2)cc1	x	x	0	x	x	x	x
COc1cccc(NC(=O)CSc2nc3c(sc4ccccc43)c(=O)n2CCN(C)C)c1	4	8	1	0	47*	4	0
OC1CNc2c(ccc3ccccc23)C1 (stereo unspecified)	1	7	-51	0	101*	175*	154*
O=C1C=CC(=NN=C(c2ccccc2)c2ccccc2)C=C1	x	x	1	-4	32*	81*	67*
SMILES	Y pestis TopoI	GDH-TPI counter-1	TcdB GH inh	PrPC TRFRET	FBA Mtb inh	Mtb FBA confirm	GDH-TPI counter-2
O=C(Nc1c2ccccc2nc2ccccc12)C(Cl)(Cl)Cl	-18	8	x	x	90*	14	3
C/C=C/c1ccc([C@H]2[C@@H](C#N)N(c3ncc(CC)s3)[C@H]2CO)cc1	x	x	-1	x	x	x	x
CCC(=O)N1C[C@H](C)[C@@H](OC)CN(C)C(=O)c2ccc(NC(=O)Nc3cccc(F)c3)cc2OC[C@@H]1C	x	x	1	x	x	x	x
NC(=O)CSC1=Nc2ccccc2C2=NC(c3ccccc3)C(=O)N12 (stereo unspecified)	-5	11	1	1	28*	51*	43*
CCc1ccc(-c2cc(C(=O)NN3CCOCC3)c3ccccc3n2)s1	2	9	0	-1	89*	44*	35*
CCN1CCN(C(c2cc3cc4c(cc3[nH]c2=O)OCO4)c2nnnn2C(C)(C)CC)CC1 (stereo unspecified)	-15	32*	x	-6	94*	9	1
Cc1c(Cc2ccccc2)c(=O)oc2cc(OCc3nn[nH]n3)ccc12	6	18	x	4	83*	3	1
Cc1ccc(NC(=O)/C(=C\c2ccc([N+](=O)[O-])cc2)NC(=O)c2ccccc2)cc1	1	20	x	-15	-4	x	x
COc1cc2c3c([nH]c2cc1F)C(=O)NCC3	-9	-4	2	-4	102*	71*	46*
COc1ccc(CN(C)C[C@@H]2OCCCC[C@@H](C)Oc3ccc(NC(=O)CCCN(C)C)cc3C(=O)N([C@H](C)CO)C[C@H]2C)cc1	x	x	0	x	x	x	x
COc1ccccc1-c1nc(-c2cccc(C)c2)no1	8	1	x	-6	81*	76*	54*
CCOc1c2ccc(C(=O)N[C@H](C)C3CCCCC3)cc2nn1CCOC	-1	17	1	3	106*	78*	68*
O=C(O)c1ccccc1CN1C[C@H]2O[C@H](CNS(=O)(=O)c3ccc(Cl)cc3)CC[C@H]21	x	x	0	x	x	x	x
c1coc(-c2ccnc3nc(-n4cccc4)nn23)c1	5	4	1	-4	3	x	x
COc1ccccc1NC(=O)NNC(=O)c1ccc2ccccc2c1O	-2	6	-1	5	32*	143*	113*
COc1ccc(OC)c(S(=O)(=O)Nc2ccc3c(c2)n(C)c(=O)n3C)c1	1	2	1	3	62*	140*	93*
Cc1ccc2nc3[nH]c(=O)[nH]c(=O)c3c(N)c2c1	7	6	0	10	105*	-9	-5
CCOC(=O)Nc1ccc2nc(-c3cscn3)[nH]c2c1	-7	19	-12	12	28*	51*	38*
C[C@@H]1CN([C@@H](C)CO)C(=O)Cc2cc(NC(=O)Nc3ccccc3)ccc2O[C@H]1CN(C)Cc1ccccc1	x	x	0	x	x	x	x
Nc1ccccc1C(=O)NCC1(c2ccccc2)CCCC1	15	-17	0	-5	33*	160*	128*
Cc1oc(-c2ccccc2Cl)nc1CSCC(=O)NC1CCCC1	22	-7	x	6	1	x	x
Cc1cc(C)c2c(N)c(C(=O)NN3CC(=O)N(c4ccccc4F)CC3=O)sc2n1	-2	3	x	-10	62*	104*	87*
Cc1c(Cc2ccccc2)c(=O)oc2cc(OCc3ccc(C(=O)O)cc3)ccc12	-2	10	-1	-2	17	x	x

Screening data: PubChem BioAssay, several laboratories
